MARV entry inh – qHTS for Inhibitors of binding or entry into cells for Marburg Virus | Marburg virus pseudotype entry/binding inhibition, cell-based | Potency, µM (highest dose often 49.2 µM), inactives show at the highest dose activity change, negative = inhibition, actives largely listed as inhibitors | actives 6.5% (n = 18,000)
Lassa entry – qHTS for Inhibitors of binding or entry into cells for Lassa Virus | Potency, µM (titrated, usually from 49.2 µM), without a hit: at the top dose activity change, negative = inhibition, actives largely listed as inhibitors | Lassa virus pseudotyped entry inhibition, cell-based qHTS | actives 4.1% (n = 18,000)
Starred values were filed as active, the others as inactive; ? = inconclusive; . = no result given; ! = a repeat was not active; [ ] = remark or other dose. Only some compounds are listed: those with a hit (about 8% of all), similar ones and a draw of the others. Calls come from the whole dose curve; tested in HEK293 cells. % is set by controls: 0 for no effect and ±100 for the full control effect; potency is the fitted concentration of half-maximal effect.

SMILES	MARV entry inh	Lassa entry
COC(=O)N[C@@H](c1ccco1)C(C(C)=O)C(=O)OC (stereo partly specified)	-27.0%[8.59 µM]	6.1%[8.59 µM]
COC(=O)c1c(C(=O)OC)c2c3cc(OC)c(OC)cc3cc([Si](C)(C)C)n2c1C(=O)OC	24.3%[8.59 µM]	-30.2%[8.59 µM]
CC(C)Nc1oc(-c2ccccc2)nc1-c1ccc(C(F)(F)F)cc1	-8.1%[8.59 µM]	-11.1%[8.59 µM]
COc1ccc(-c2ccc(-c3cc(=O)oc4cc(OC)c(OC)c(OC)c34)cc2)cc1OC	0.2%	17.8µM*
C[C@@H]1CC[C@H]2C(=O)N(Cc3cccc([N+](=O)[O-])c3)C[C@H](O)CN2[C@@H]1c1ccc(Br)cc1	32.5%[8.59 µM]	14.9%[8.59 µM]
CCCCCCCc1cc2ccccc2c2c(C(=O)OC)c(-c3ccccc3)c(C(=O)OC)n12	?	-1.1%[8.59 µM]
CC1=C(C(=O)Nc2cc(Cl)c3[nH]ncc3c2)C(c2ccc(C(F)(F)F)cc2)CC(=O)N1 (stereo unspecified)	-33.3%	-19.7%
CCCCCCN1C[C@@H](n2cc(COC(=O)c3ccccc3)nn2)[C@H](O)C[C@H]1c1ccc(Cl)cc1	?	-19.7%
CN[C@@H]1C[C@@]2(C)O[C@@H]([C@@H]1OC)n1c3ccccc3c3c4c(c5c6ccccc6n2c5c31)C(=O)NC4	?	1µM*
CCC(N)C(O)c1ccc(O)c(O)c1 (stereo unspecified)	-3.1%	8.7%
C=C1CCC(O)C/C1=C/C=C1\CCC[C@]2(C)[C@@H]([C@H](C)CCCC(C)C)CC[C@@H]12 (stereo partly specified)	-17.0%	-15.6%
NC(=O)c1cc(-c2ccc(F)cc2)cc(-c2ccncc2)c1N	?	-26.5%
C#CCNc1ccc2c(c1)OC[C@H](C)NS2(=O)=O	8.0%	.
C=C1C([C@@H](O)C[C@H](C)C2O[C@@]3(CCCCO3)CC[C@H]2C)OC2CC[C@@]3(CC[C@@H](/C=C/[C@@H](C)C4CC(C)=C[C@]5(O4)O[C@H](C[C@@](C)(O)C(=O)O)CCC5O)O3)OC2[C@@H]1O (stereo partly specified)	?	1.12µM*
CC(C)[C@@H](C)/C=C/[C@@H](C)[C@H]1CC[C@H]2/C(=C/C=C3\C[C@@H](O)CC[C@@H]3C)CCC[C@]12C	12.7%	22.4µM*
C[C@@H]1CC[C@H]2C(=O)N(Cc3cccc([N+](=O)[O-])c3)C[C@H](O)CN2[C@@H]1c1cccc(Br)c1	-10.0%[8.59 µM]	.
O=C(O)c1ccccc1[O-].O=C(O)c1ccccc1[O-].[Zn+2]	6.0%	-15.0%
COc1ccc(S(=O)(=O)N(CCO)c2ccccc2CN(C)C/C=C/c2ccc(Cl)cc2)cc1	8.91µM*	?
Cc1cc(=O)oc2cc(NC(=O)[C@H](CCCCN)NC(=O)[C@H](CC3CCCCC3)NC(=O)OCC3c4ccccc4-c4ccccc43)ccc12	10µM*	?
Nc1nc(-c2cccc(Cl)c2)c(-c2ccc3ncccc3n2)s1	5.3%	18.2%
CCCCCCCCCCCCC(=O)N1CCCC[C@H]1CNC(=O)[C@@H](N)CCCCN	28.2µM*	-27.7%
CC(CCC(=O)OC[C@H]1O[C@H](C#Cc2ccccc2)C=C[C@H]1Oc1ccc(C)cc1)=NO[C@H](C)c1cn([C@@H]2COC[C@@H]2O)nn1	0.1%[8.59 µM]	.
CC/C(=C(\c1ccccc1)c1ccc(OCCN(C)C)cc1)c1ccccc1	10µM*!	.
CC[C@H](C)[C@H](NC(=O)[C@H](Cc1ccc(O)cc1)NC(=O)[C@@H]1CCCN1C(=O)[C@@H](NC(=O)[C@@H](N)CCCCN)[C@@H](C)CC)C(=O)N[C@@H](CC(C)C)C(=O)O	18.1%	-10.2%
CCCCCC(=O)N1C[C@H](O)[C@@H](n2cc(-c3ccc(F)cc3)nn2)C[C@H]1c1ccccc1	-29.0%	-11.2%
SMILES	MARV entry inh	Lassa entry
COC(=O)N[C@H](C(C(=O)OC)=C(C)NCc1ccccc1)c1ccco1	-23.9%[8.59 µM]	12.9%[8.59 µM]
O=C(O)c1ccccc1Nc1ccc(CCc2ccc(Cl)c(Cl)c2)cc1	-27.5%	-23.1%
CN(Cc1cnc2nc(N)nc(N)c2n1)c1ccc(C(=O)NC(CCC(=O)O)C(=O)O)cc1 (stereo unspecified)	0.282µM*	?
COC(=O)C1C2CC(C)C(c3ccccc32)N1C(=O)C(F)(F)F (stereo unspecified)	?	-9.3%[8.59 µM]
COc1ccc(C=CC2=C[C@]3(C)C[C@]2(C)[C@H](c2ccc(OC)cc2)CC3=O)cc1	3.8%[8.59 µM]	5.2%[8.59 µM]
COc1ccc2c(c1)[C@@]13CCCCC1[C@@H](C2)N(C)CC3 (stereo partly specified)	8.91µM*	?
OCc1cc([C@@H](O)CNCCCCCCOCCCCc2ccccc2)ccc1O	12.6µM*	?
CN(Cc1ccccc1)Cc1ccccc1	2.3%	-4.3%
O=C(O)Cc1ccccc1Oc1ccc(Cl)cc1Cl	1.8%	-14.6%
CCOC(=O)CCN1C(=O)[C@@H]2[C@H]3[C@H](O)[C@H](O)CC(=NNC(=O)OCc4ccc(OC)cc4)[C@@H]3CC[C@H]2C1=O	11.9%[8.59 µM]	?
C[C@H]1[C@@H](c2ccccc2)Oc2c(Cl)cccc2S(=O)(=O)N1Cc1ccc(F)cc1F	?	8.5%
COc1ccc2c(c1)CCc1cnc(-n3ncc(C(=O)NCC(C)(C)CN(C)C)c3C)nc1-2	4.47µM*	?
C[C@@H]1O[C@@H](O[C@H]2C[C@@H](O)[C@]3(CO)[C@@H]4C(CC[C@]3(O)C2)[C@@]2(O)CC[C@H](C3=CC(=O)OC3)[C@@]2(C)C[C@H]4O)[C@H](O)[C@H](O)[C@H]1O (stereo partly specified)	?	0.316µM*
CCN1C(=NCc2cccc(C(F)(F)F)c2)NC(c2ccccc2)C(C(=O)OC)=C1C (stereo unspecified)	?	5.2%[8.59 µM]
COC(=O)[C@@H]1CC[C@H](C)[C@@H](c2ccc(C)cc2)N1C(=O)c1ccc(C=NO[C@@H](C)c2cn([C@H](CO)Cc3ccccc3)nn2)cc1	4.7%[8.59 µM]	.
